Numbering of substitutions follows the chain as printed; changes in the protein carry UniProt numbers. In all, about 16,000 sequences were measured (“ka relative to ugcaugu”: median about 0.0091, highest 2% from about 0.032 on). Many of the other results were omitted from the sample, so the highest values are more common in it than they were.

Sequences and labels used below:
B1: UCGUGUC (DNA:RNA)
RNA: GGGAGACCGGAAUUCAGAUUGUCCUCGUGUCUUAAAUCCCGUCGUAGCCACCA
DNA 1: CAATCTGAATTCCGGTCTCCC
DNA 2: TGGTGGCTACGACGGGATT
B2: AGCGUAU (DNA:RNA)
RNA: GGGAGACCGGAAUUCAGAUUGUCCAGCGUAUUUAAAUCCCGUCGUAGCCACCA
DNA 1: CAATCTGAATTCCGGTCTCCC
DNA 2: TGGTGGCTACGACGGGATT
B3: CCUGAUG (DNA:RNA)
RNA: B1 RNA with U25C, G27U, U28G, G29A, C31G
DNA 1: CAATCTGAATTCCGGTCTCCC
DNA 2: TGGTGGCTACGACGGGATT
B4: GCGUCGC (DNA:RNA)
RNA: B1 RNA with U25G, G29C, U30G
DNA 1: CAATCTGAATTCCGGTCTCCC
DNA 2: TGGTGGCTACGACGGGATT
B5: GUGAUAC (DNA:RNA)
RNA: B2 RNA with A25G, G26U, C27G, G28A, U31C
DNA 1: CAATCTGAATTCCGGTCTCCC
DNA 2: TGGTGGCTACGACGGGATT
B6: CCGUGAG (DNA:RNA)
RNA: B1 RNA with U25C, U30A, C31G
DNA 1: CAATCTGAATTCCGGTCTCCC
DNA 2: TGGTGGCTACGACGGGATT
B7: GAACUGU (DNA:RNA)
RNA: B2 RNA with A25G, G26A, C27A, G28C, A30G
DNA 1: CAATCTGAATTCCGGTCTCCC
DNA 2: TGGTGGCTACGACGGGATT
B8: GGAUGUC (DNA:RNA)
RNA: B1 RNA with U25G, C26G, G27A
DNA 1: CAATCTGAATTCCGGTCTCCC
DNA 2: TGGTGGCTACGACGGGATT
B9: GUGGAUG (DNA:RNA)
RNA: B1 RNA with U25G, C26U, U28G, G29A, C31G
DNA 1: CAATCTGAATTCCGGTCTCCC
DNA 2: TGGTGGCTACGACGGGATT
B10: GGGAUGU (DNA:RNA)
RNA: B2 RNA with A25G, C27G, G28A, A30G
DNA 1: CAATCTGAATTCCGGTCTCCC
DNA 2: TGGTGGCTACGACGGGATT
B11: GGAUUGU (DNA:RNA)
RNA: B2 RNA with A25G, C27A, G28U, A30G
DNA 1: CAATCTGAATTCCGGTCTCCC
DNA 2: TGGTGGCTACGACGGGATT
B12: GGGGAUG (DNA:RNA)
RNA: B2 RNA with A25G, C27G, U29A, A30U, U31G
DNA 1: CAATCTGAATTCCGGTCTCCC
DNA 2: TGGTGGCTACGACGGGATT
B13: UUGGAUG (DNA:RNA)
RNA: B1 RNA with C26U, U28G, G29A, C31G
DNA 1: CAATCTGAATTCCGGTCTCCC
DNA 2: TGGTGGCTACGACGGGATT
B14: GGAUGUU (DNA:RNA)
RNA: B1 RNA with U25G, C26G, G27A, C31U
DNA 1: CAATCTGAATTCCGGTCTCCC
DNA 2: TGGTGGCTACGACGGGATT
B15: GGAUGUG (DNA:RNA)
RNA: B1 RNA with U25G, C26G, G27A, C31G
DNA 1: CAATCTGAATTCCGGTCTCCC
DNA 2: TGGTGGCTACGACGGGATT
B16: GGAGAUG (DNA:RNA)
RNA: B2 RNA with A25G, C27A, U29A, A30U, U31G
DNA 1: CAATCTGAATTCCGGTCTCCC
DNA 2: TGGTGGCTACGACGGGATT
B17: CGGGAUG (DNA:RNA)
RNA: B2 RNA with A25C, C27G, U29A, A30U, U31G
DNA 1: CAATCTGAATTCCGGTCTCCC
DNA 2: TGGTGGCTACGACGGGATT
B18: GUGGAGA (DNA:RNA)
RNA: B2 RNA with A25G, G26U, C27G, U29A, A30G, U31A
DNA 1: CAATCTGAATTCCGGTCTCCC
DNA 2: TGGTGGCTACGACGGGATT
B19: CCGGAUG (DNA:RNA)
RNA: B1 RNA with U25C, U28G, G29A, C31G
DNA 1: CAATCTGAATTCCGGTCTCCC
DNA 2: TGGTGGCTACGACGGGATT
B20: AACCAGU (DNA:RNA)
RNA: B2 RNA with G26A, G28C, U29A, A30G
DNA 1: CAATCTGAATTCCGGTCTCCC
DNA 2: TGGTGGCTACGACGGGATT
B21: AAUAAUU (DNA:RNA)
RNA: B2 RNA with G26A, C27U, G28A, U29A, A30U
DNA 1: CAATCTGAATTCCGGTCTCCC
DNA 2: TGGTGGCTACGACGGGATT
B22: UGUGACC (DNA:RNA)
RNA: B2 RNA with A25U, C27U, U29A, A30C, U31C
DNA 1: CAATCTGAATTCCGGTCTCCC
DNA 2: TGGTGGCTACGACGGGATT
B23: CAAGGCG (DNA:RNA)
RNA: B2 RNA with A25C, G26A, C27A, U29G, A30C, U31G
DNA 1: CAATCTGAATTCCGGTCTCCC
DNA 2: TGGTGGCTACGACGGGATT
B24: CUCGCUC (DNA:RNA)
RNA: B2 RNA with A25C, G26U, U29C, A30U, U31C
DNA 1: CAATCTGAATTCCGGTCTCCC
DNA 2: TGGTGGCTACGACGGGATT
B25: UUUUCCG (DNA:RNA)
RNA: B1 RNA with C26U, G27U, G29C, U30C, C31G
DNA 1: CAATCTGAATTCCGGTCTCCC
DNA 2: TGGTGGCTACGACGGGATT
B26: CAUCAAA (DNA:RNA)
RNA: B2 RNA with A25C, G26A, C27U, G28C, U29A, U31A
DNA 1: CAATCTGAATTCCGGTCTCCC
DNA 2: TGGTGGCTACGACGGGATT
B27: GCCGGCC (DNA:RNA)
RNA: B1 RNA with U25G, G27C, U28G, U30C
DNA 1: CAATCTGAATTCCGGTCTCCC
DNA 2: TGGTGGCTACGACGGGATT
B28: UACAGCU (DNA:RNA)
RNA: B2 RNA with A25U, G26A, G28A, U29G, A30C
DNA 1: CAATCTGAATTCCGGTCTCCC
DNA 2: TGGTGGCTACGACGGGATT
B29: UGCAUAU (DNA:RNA)
RNA: B2 RNA with A25U, G28A
DNA 1: CAATCTGAATTCCGGTCTCCC
DNA 2: TGGTGGCTACGACGGGATT
B30: CUGCAUG (DNA:RNA)
RNA: B1 RNA with U25C, C26U, U28C, G29A, C31G
DNA 1: CAATCTGAATTCCGGTCTCCC
DNA 2: TGGTGGCTACGACGGGATT
B31: UGCAUGU (DNA:RNA)
RNA: B2 RNA with A25U, G28A, A30G
DNA 1: CAATCTGAATTCCGGTCTCCC
DNA 2: TGGTGGCTACGACGGGATT
B32: CUGCAUA (DNA:RNA)
RNA: B1 RNA with U25C, C26U, U28C, G29A, C31A
DNA 1: CAATCTGAATTCCGGTCTCCC
DNA 2: TGGTGGCTACGACGGGATT
B33: UGCAUUU (DNA:RNA)
RNA: B2 RNA with A25U, G28A, A30U
DNA 1: CAATCTGAATTCCGGTCTCCC
DNA 2: TGGTGGCTACGACGGGATT
B34: CUGCAUC (DNA:RNA)
RNA: B1 RNA with U25C, C26U, U28C, G29A
DNA 1: CAATCTGAATTCCGGTCTCCC
DNA 2: TGGTGGCTACGACGGGATT

The experiment concerns the target T1, RBFOX1 RRM (Homo sapiens, UniProt Q9NWB1 109-208).
T1 sequence: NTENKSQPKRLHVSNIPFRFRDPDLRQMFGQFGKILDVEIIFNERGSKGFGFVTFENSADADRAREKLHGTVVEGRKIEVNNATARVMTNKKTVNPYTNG
In words: EMSA; HiTS-Eq, 1 nM pool, 10 min; buffer printed only for the single-RNA assays: 10 mM Tris pH 7.5, 150 mM NaCl, 3.4 mM EDTA, 0.001% NP-40, 30 C. The settings on record: tags: His6 N-terminal (pET28a); label: 5' 32P. Put shortly:
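A pool of RNA with 7 randomized nucleotides, 5′-radiolabelled and with DNA-annealed flanks, was equilibrated at 1 nM for 10 min in 50 µL with purified RbFox RRM, wild type or mutant, across increasing protein concentrations. Free RNA was separated by 8% native PAGE, excised, reverse-transcribed, barcoded by PCR and sequenced. Relative association constants were obtained from read-count changes of each RNA species versus the control reaction and normalised to the cognate motif.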
On to B1, for which the binding signal is 0.0187 KA relative to UGCAUGU.

Consider B2, for which the binding signal is 0.00639 KA relative to UGCAUGU. The result for B3 reads 0.0205 KA relative to UGCAUGU; that for B4, 0.0157 KA relative to UGCAUGU; that for B5, 0.00876 KA relative to UGCAUGU. Take B6: the binding signal was 0.0105 KA relative to UGCAUGU. In the case of B7 it was 0.0163 KA relative to UGCAUGU; in that of B8, 0.027 KA relative to UGCAUGU.

On to B9, for which the binding signal is 0.0371 KA relative to UGCAUGU.

For B10, the binding signal was 0.048 KA relative to UGCAUGU. For B11, the binding signal is 0.0266 KA relative to UGCAUGU.

In the case of B12, the binding signal is 0.0389 KA relative to UGCAUGU.

With B13, the binding signal was 0.0302 KA relative to UGCAUGU. With B14, the binding signal is 0.0216 KA relative to UGCAUGU. B15: the binding signal was 0.0207 KA relative to UGCAUGU. In the case of B16 it was 0.0269 KA relative to UGCAUGU; in that of B17, 0.0412 KA relative to UGCAUGU; in that of B18, 0.0173 KA relative to UGCAUGU. In the case of B19 it was 0.00955 KA relative to UGCAUGU. In the case of B20 it was 0.000945 KA relative to UGCAUGU; in that of B21, 0.00136 KA relative to UGCAUGU.

For the molecule B22, the binding signal was 0.0155 KA relative to UGCAUGU. In the case of B23 it was 0.00837 KA relative to UGCAUGU; in that of B24, 0.00968 KA relative to UGCAUGU. The result for B25 reads 0.0112 KA relative to UGCAUGU.

As to B26, the binding signal was 0.00054 KA relative to UGCAUGU.

As to B27, the binding signal is 0.0116 KA relative to UGCAUGU. With B28, the binding signal is 0.00395 KA relative to UGCAUGU.

On to B29, for which the binding signal is 0.0115 KA relative to UGCAUGU.

As for B30, the binding signal is 1.04 KA relative to UGCAUGU. On to B31, for which the binding signal was 1 KA relative to UGCAUGU. Consider B32, for which the binding signal was 0.017 KA relative to UGCAUGU. Turning to B33, the binding signal is 0.0179 KA relative to UGCAUGU. B34: the binding signal was 0.0212 KA relative to UGCAUGU.

Source of the values: PMC9911399, “Two distinct binding modes provide the RNA-binding protein RbFox with extraordinary sequence specificity”.
